Source: PubChem BioAssay
TLR4 MyD88 comp – inhibitors of TLR4-MyD88 association in cells, primary screen, cell-based, HeLa CL3-4, BLA complementation, FRET ratio. Toll-like receptor 4 (Homo sapiens) + Myeloid differentiation primary response protein …. HeLa CL3-4 TLR4/MyD88 BLA complementation. inhibition, % at 8.4 µM. 200,000 tested, 0.18% active; in the data active = inhibition above about 25%
NOD2 RIPK2 PPI – NOD2-RIPK2 binding disruptors in cells, primary screen, fluorescence, CHO cells, BLA complementation. CCF4 ratio. inhibition, % at 4.98 µM. 360,000 tested, 0.38% active. AID 624267, 2012; in the data active = inhibition above about 21%
PRMT1 inh – PRMT1 methyltransferase inhibitors, primary screen, biochemical, fluorescence polarization; Protein arginine N-methyltransferase 1 (Homo sapiens), Q99873; recombinant PRMT1, activity-based probe fluorescence polarization; inhibition, % at 2.79 µM; 370,000 tested, 1.3% active; AID 652257, 2013;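 active = inhibition above about 21% made by adding two undisclosed values, limit read from the data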
Target sequence (Q99873 whole entry, looked up): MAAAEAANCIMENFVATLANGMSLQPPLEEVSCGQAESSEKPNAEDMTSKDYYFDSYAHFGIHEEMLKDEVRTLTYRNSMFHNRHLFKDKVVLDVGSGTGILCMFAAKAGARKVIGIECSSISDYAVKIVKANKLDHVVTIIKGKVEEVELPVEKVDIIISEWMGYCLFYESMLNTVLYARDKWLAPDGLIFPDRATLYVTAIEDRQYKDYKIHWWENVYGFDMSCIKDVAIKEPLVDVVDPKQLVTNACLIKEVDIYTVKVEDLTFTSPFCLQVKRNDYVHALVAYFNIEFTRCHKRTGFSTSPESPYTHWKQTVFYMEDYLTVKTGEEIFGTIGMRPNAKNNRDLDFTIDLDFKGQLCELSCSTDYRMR
TLR9-MyD88 inh – inhibitors of TLR9-MyD88 association in cells, primary screen, cell-based, CHO, BLA complementation, fluorescence | CCF4 FRET ratio | inhibition, % at 4.98 µM | 340,000 tested, 0.21% active | AID 504734, 2011;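 active = inhibition above the mean over all tested compounds plus 3 SD, cut at about 21% in these data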
ABHD5 PLIN5 PPI – ABHD5-PLIN5 interaction inhibitors, primary screen, cell lysate, split luciferase complementation, luminescence. Split G. princeps luciferase complementation, 4 h. 360,000 tested, 0.78% active. AID 602281, 2012. inhibition, % at 4 µM;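 active = inhibition above the mean inhibition across every tested compound plus 3 SD, cut at about 22% in these data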
rCAG RNA binder – binders of r(CAG) RNA repeats, primary screen, biochemical, fluorescence | r(CAG) RNA repeat, TO-PRO-1 dye displacement fluorescence | inhibition, % at 3 µM | 370,000 tested, 1.3% active | AID 651821, 2012;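 active = inhibition above the plate cutoff, the mean of all test compounds on that plate plus 3 SD, cut at about 35% in these data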;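 also: higher means more dye released from RNA so lower well fluorescence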
PRMT1 inh conf – PRMT1 methyltransferase inhibitors, confirmation, biochemical, fluorescence polarization, triplicate; inhibition, % at 2.79 µM; 3,300 tested, 42% active; shares compounds with PRMT1 inh; AID 687036, 2013; recombinant His-PRMT1, activity-based probe fluorescence polarization;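 active = mean inhibition across replicates above the hit cutoff derived for the earlier primary screen, cut at about 22% in these data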
Numbers stand for hits; . = inactive; / = no result given. Most compounds without a hit are left out; they make up all but 3.3% or so of the library.

SMILES | TLR4 MyD88 comp | NOD2 RIPK2 PPI | PRMT1 inh | TLR9-MyD88 inh | ABHD5 PLIN5 PPI | rCAG RNA binder | PRMT1 inh conf
Cc1ccc(-c2cc(C(=O)Nc3ccc(S(=O)(=O)Nc4nc(C)cc(C)n4)cc3)c3ccccc3n2)cc1 | . | . | . | . | . | . | /
CC(=O)Nc1ccc2nc(NC(=O)COc3ccccc3C)sc2c1 | . | . | . | . | . | . | /
CC(=O)Nc1ccc(SCC(=O)c2cc(C)ccc2C)cc1 | / | . | 29 | . | . | . | 25
Cc1cc(C)c2c(N)c(C(=O)c3ccc(Cl)cc3)sc2n1 | . | . | . | . | . | . | /
O=C(CCNC(=O)c1ccc(Cl)cc1)NCc1ccco1 | / | . | . | . | . | . | /
Cc1ccc2nc(-c3ccccn3)c(N)n2c1 | / | . | . | / | . | . | /
c1ccc(-c2ccc3ccccc3n2)cc1 | / | . | . | . | . | . | /
Cc1cccc(NC(=S)NCc2ccco2)c1C | . | . | . | . | . | . | /
COc1ccccc1-c1nnc(NC(C)=O)s1 | . | . | . | . | . | . | /
O=C(NC1CCCCN(Cc2cccc(Cl)c2)C1=O)c1ccc(F)c(F)c1 (stereo not given) | / | / | . | / | / | . | /
O=C1NC(=O)/C(=C/c2cc3c(cc2Br)OCO3)S1 | / | . | . | . | . | . | /
O=C(Nc1ccccc1)/C(=C/c1ccccc1)NC(=O)c1ccco1 | . | . | . | . | . | . | /
COc1cccc(NC(=O)CN(C)C(=O)c2cc(-c3ccc(C)o3)nc3ccccc23)c1 | / | . | 51 | . | . | . | .
COc1ccccc1NC(=O)Cc1cccc2ccccc12 | / | . | . | . | . | . | /
Cn1cc(P(=S)(N2CCOCC2)N2CCOCC2)cc1P(=O)(N1CCOCC1)N1CCOCC1 | . | . | 40.5 | . | . | . | .
COc1ccccc1Cc1c(-c2ccco2)nc2ccc(Cl)cn12 | / | . | 28.4 | / | 27.4 | . | .
COc1ccccc1-[n+]1c(C)cc(/C=C2\Sc3ccccc3N2C)cc1C | / | . | 26 | . | . | . | .
CC1CCCC(NC(=O)COC(=O)c2ccc3ncsc3c2)C1C (stereo not given) | / | . | . | . | . | . | /
COc1ccc(S(=O)(=O)N2CCCCC2)cc1NC(=O)c1cncc(Br)c1 | / | . | . | . | . | . | /
CCCCCCC(=O)N(O)C1CC(=O)N(c2ccc(C)cc2)C1=O (stereo not given) | . | . | 87 | . | . | . | 91
O=C(NCCN1CCOCC1)c1ccc(/C=C2\Sc3ccccc3N(Cc3ccccc3F)C2=O)cc1 | / | . | . | . | . | . | /
Nc1c(C(=O)O)sc2nc(-c3ccccc3)c3c(c12)CCCC3 | . | . | 26.9 | . | . | . | .
CC(=O)Nc1ccc(S(=O)(=O)NCC(=O)NNC(=O)c2csc(N3CCOCC3)n2)cc1 | / | . | 52 | . | . | . | .
CCOC(=O)[C@H]1[C@H]2COc3ccccc3[C@@H]2N2C(=O)CN(Cc3ccc(C)cc3)C(=O)[C@@]12C | / | . | 50.2 | . | . | . | .
CC1CCC2(CC1)OCC1(CCC3(COC4(CCC(C)CC4)OC3)C1=O)CO2 (stereo not given) | . | . | . | . | . | . | /
SMILES | TLR4 MyD88 comp | NOD2 RIPK2 PPI | PRMT1 inh | TLR9-MyD88 inh | ABHD5 PLIN5 PPI | rCAG RNA binder | PRMT1 inh conf
O=C(/C=C/c1ccco1)Nc1scc(-c2ccccc2)c1C(=O)O | / | . | . | . | . | . | /
FC(F)(F)c1nc(=S)c2ccccc2[nH]1 | . | . | 33 | . | . | . | 25
COCc1cccc(-c2csc(C(O)c3ccccc3)n2)c1 (stereo not given) | / | . | . | / | . | . | /
CC/C(=C/c1sc2ccccc2[n+]1CC)SC | . | . | 66 | . | . | . | .
CC1CCN(C2CC(=O)N(c3ccccc3)C2=O)CC1 (stereo not given) | . | . | 81 | . | . | . | .
N#CCCCc1cc2ccccc2cn1 | / | . | . | . | . | . | /
O=C(Nc1scc(-c2ccc(Br)cc2)c1C(=O)O)c1ccccc1F | / | . | . | . | . | . | /
Cn1cnnc1SCC(=O)Nc1ncc([N+](=O)[O-])s1 | / | . | . | . | . | . | /
OCCn1c(-c2ccc3c(c2)OCO3)csc1=Nc1ccccc1 | . | . | 31.9 | . | . | . | .
Cc1ccc(N2C(=O)/C(=C/c3cccnc3)SC2=S)cc1 | . | . | . | . | . | . | /
Cc1ccccc1C(=O)/C=C1/SCC(=O)N1C | . | . | . | . | . | . | /
Cc1occc1-c1nnc(SCC(=O)NC(C)(C)C)n1CC(C)C | . | . | . | . | . | . | /
COc1ccc(C(=S)N2CCCCCC2)cc1 | . | . | 26 | . | . | . | .
CC[n+]1c(/C=C2/C=C(C)CC(C)C2)sc2ccccc21 (stereo not given) | . | . | 28 | . | . | . | .
C/C(N=Nc1nc2ccccc2s1)=N\Nc1ccccc1O | / | . | . | . | . | . | /
COc1ccc2nc(NC(=O)c3ccccc3C(=O)O)sc2c1 | / | . | . | . | . | . | /
COC(=O)CC1=C(c2ccc([N+](=O)[O-])cc2)CCC1=O | / | . | 60 | . | . | . | .
COC(=O)c1cc(-c2ccc(C)o2)nc2ccccc12 | . | . | 42 | . | . | . | 24
COc1ccccc1NC(=O)CSC1=NC(=O)C(NC(C)=O)C(=O)N1 (stereo not given) | . | . | 25 | . | . | . | .
Cc1nn(-c2ccccc2)c2sc(C(=O)N3CCN(Cc4ccc(F)cc4)CC3)cc12 | / | / | . | / | / | . | /
CCOC(=O)c1c(NC(=O)CSc2nnc(C)s2)sc2c1CCCCC2 | . | . | . | . | . | . | /
CC(=Nc1ccc(Br)cc1)c1sc2ccccc2c1O | / | . | 28 | . | . | . | .
Cc1cccc(C)c1NC(=O)C(c1ccncc1)n1c(=O)c(-c2ccccc2)nc2ccccc21 (stereo not given) | / | . | . | / | . | . | /
COC(=O)c1sc2nc(-c3ccccc3)c3c(c2c1N)CCCC3 | . | . | . | . | . | . | /
O=C(NNc1nc2ccccc2s1)Nc1ccc(F)cc1 | / | . | . | . | . | . | /
Cc1[nH]c(=S)sc1Cc1ccc(Cl)c(Cl)c1 | . | / | . | / | / | . | /
CN(C)c1ccc(C2NCCS2)cc1 (stereo not given) | . | . | 35 | . | . | . | 34
CC(=O)NC1C(=O)N=C(SCC(=O)NC(C)c2ccccc2)NC1=O (stereo not given) | . | . | 31 | . | . | . | .
